# Bioassay records: PubChem BioAssay, National Center for Advancing Translational Sciences (NCATS)
# An excerpt weighted towards active compounds, which were near 3.3% of everything screened.
# AmpC inh no detg: blocks E. coli AmpC beta-lactamase in detergent-free assay; P00811; AmpC nitrocefin hydrolysis, absorbance 480 nm, 0.0001% Triton; AID 485341; actives 0.52% (n = 330,000); Potency, µM (series often up to 57.1 µM), usual class: inhibitors; also: nearly all actives have a fitted effect of over 20% in size
# Target sequence (P00811 whole entry, looked up): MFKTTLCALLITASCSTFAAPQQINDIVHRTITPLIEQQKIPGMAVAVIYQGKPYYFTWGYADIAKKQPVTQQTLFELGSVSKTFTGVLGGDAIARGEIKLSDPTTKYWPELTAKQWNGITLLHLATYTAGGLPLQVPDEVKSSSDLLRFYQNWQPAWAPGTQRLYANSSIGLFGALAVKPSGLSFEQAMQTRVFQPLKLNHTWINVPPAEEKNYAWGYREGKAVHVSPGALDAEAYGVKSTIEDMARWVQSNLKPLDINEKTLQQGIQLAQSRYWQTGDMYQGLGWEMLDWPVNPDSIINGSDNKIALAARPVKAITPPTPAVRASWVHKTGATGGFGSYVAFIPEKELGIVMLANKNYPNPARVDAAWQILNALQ
#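 AmpC (5.3 nM in the dispensed reagent) in 20 mM phosphate pH 7.0 with 0.01% (detergent screen) or 0.0001% Triton X-100 was preincubated with compounds for 15 min at room temperature. Nitrocefin was then added from an 800 uM solution, and hydrolysis was followed at 480 nm.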
# Sm TGR inh: inhibitors of Schistosoma mansoni thioredoxin glutathione reductase; Q962Y6; purified TGR, DTNB reduction, TNB absorbance 405 nm; Potency, µM (highest dose often 114 µM), hits mostly inhibitors; actives 3% (n = 360,000); AID 485364; also: nearly all actives have a fitted effect of over 60% in size
#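 TGR 20 nM + NADPH 100 uM (dispensed conc.), cpd preinc 15 min RT; start with NADPH (500 uM addition) then DTNB (15 mM addition). Kinetic TNB absorbance, 405 nm filter. Four-parameter Hill fit across titration.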
# AmpC detergent: blocks E. coli AmpC beta-lactamase in detergent assay; AmpC hydrolysis of nitrocefin, absorbance 480 nm, 0.01% Triton; Potency, µM (titrated, usually from 114 µM), actives largely listed as inhibitors; actives 0.041% (n = 370,000); AID 485294; also: nearly all actives have a fitted effect of over 25% in size
#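 AmpC (5.3 nM in the dispensed reagent) in 20 mM phosphate pH 7.0 with 0.01% (detergent screen) or 0.0001% Triton X-100 was preincubated with compounds for 15 min at room temperature. Nitrocefin was then added from an 800 uM solution, and hydrolysis was followed at 480 nm.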
# Hits are given with their value; n = inactive; u = inconclusive; x = no result shown; [ ] = remark or other dose. Calls follow the shape of the dose curve; as a rule, active = well fitted curve in the direction sought with a large enough effect; inconclusive = small, poorly fitted or top-dose-only effect, or another doubt; inactive = no such curve, though single readings can be large; an effect the other way counts as inactive or inconclusive.
SMILES,AmpC inh no detg,Sm TGR inh,AmpC detergent
COc1ccc(C(=O)[C@H]2[C@H]3C(=O)N(c4ccc(C)cc4)C(=O)[C@H]3C3C=CC=NN32)cc1 (some centres not stated),n,40µM,n
CC(=O)N(CN1C(=O)c2ccccc2C1=O)c1cccc(C)c1,n,n,n
COc1cccc(NS(=O)(=O)c2ccc(S(=O)(=O)N3CCCC3)cc2)c1,n,n,n
COc1cccc(CCNC(=O)c2cnc3sc(N4CCOCC4)nn3c2=O)c1,x,n,n
CCOC(=O)c1ccc(N2C(=O)CC(N3CCC(O)(c4ccc(Cl)cc4)CC3)C2=O)cc1 (configuration not stated),n,22µM,n
COc1ccc(OC)c(CNc2ncnc3onc(-c4ccc(Cl)cc4)c23)c1,x,n,n
CCc1ccc(NC(=O)CCn2cccc2)cc1,n,u,n
O=C(Cn1cc(C(=O)c2cccs2)c2ccccc21)Nc1ccc(Br)cc1,x,n,u
CCCc1[nH]nc2c1C(c1cc(OC)cc(OC)c1)C(C#N)=C(N)O2 (configuration not stated),n,25.1µM,n
CCOC(=O)c1c(C)oc2nc(C)nc(NCCCN3CCN(c4cc(C)ccc4C)CC3)c12,x,n,n
O=C1NC(=O)N(Cc2ccc(F)cc2)C(=O)/C1=C/c1cccs1,n,u,n
COc1ccc(Cn2c(-c3ccco3)nc3oc4cc(OC)ccc4c(=O)c3c2=O)cc1,n,u,n
CCOc1ccccc1NC(=O)Cn1c(=O)ccc2cc(S(=O)(=O)N3CCCC3)ccc21,x,n,n
OCCC1CN(Cc2ccc3nonc3c2)CCN1Cc1ccsc1 (configuration not stated),n,n,n
CC1=NN(c2ccc(C)cc2)C(=O)/C1=C\C=C\c1ccccc1,n,n,n
CCc1ccccc1NS(=O)(=O)c1ccc2[nH]cc(C(=O)N3CCCCC3)c(=O)c2c1,x,n,n
O=C(CCCn1c(=O)c2ccccc2n(CC(=O)Nc2cccc(Cl)c2)c1=O)NCc1ccc2c(c1)OCO2,x,n,n
CCOc1ccccc1-c1noc(CCCC(=O)Nc2cccc(C(F)(F)F)c2)n1,x,n,n
CCn1c(=S)sc2c(=O)n(CC(=O)Nc3ccc(C(C)=O)cc3)c(C)nc21,n,n,n
O=C(CCN=C1NS(=O)(=O)c2ccccc21)OCC(=O)c1ccccc1Cl,39.8µM,n,n
CCOC(=O)c1cccc(NC(=O)c2cc3c(=O)n(C)c4ccccc4c3n2C)c1,x,n,n
CN1CCN(C(=O)C2=C[C@H](c3ccc(Br)cc3)C[C@H](OCCCCO)O2)CC1,n,22µM,n
CCOC(=O)C1CCN(C(c2cccc(OC)c2)c2sc3nc(C)nn3c2O)CC1 (configuration not stated),10µM,n,u
O=C(NCc1ccccc1)C1=C[C@@H](c2ccccc2)C[C@@H](OCc2ccc(CO)cc2)O1,n,50µM,n
O=C(CC1SC2=NCCN2C1=O)Nc1ccc(Cl)cc1 (configuration not stated),n,n,n
SMILES,AmpC inh no detg,Sm TGR inh,AmpC detergent
COP(=O)(Cc1ccc(C#N)o1)OC,n,22µM,n
O=c1c2sc3ccccc3c2n(Cc2ccc(F)cc2)c(=O)n1Cc1ccco1,x,n,n
Cc1ccc(C)c(NS(=O)(=O)c2cc(C(=O)NCCSC3CCCCC3)ccc2C)c1,n,n,n
COc1ccccc1NC(=O)c1c(N=Cc2c(O)ccc3ccccc23)cnn1C,n,50µM,n
C#CCNC(=O)C1=C[C@@H](C(C)(C)C)C[C@@H](OCc2ccc(CO)cc2)O1,n,35µM,n
COCCn1c(SCc2ccccc2Cl)nc2c1c(=O)[nH]c(=O)n2C,n,n,u
O=C1OCC=C1NNC(=O)c1cccnc1,n,40µM,n
COc1ccc(N=N/C(=C\O)C(=O)c2cccs2)cc1,n,n,u
CCCCOC(=O)c1ccc(NC(=O)c2cc3c(=O)n4cccc(C)c4nc3n2C)cc1,x,n,n
COc1cc(/C=N/N2C(C)CCCC2C)cc(OC)c1O (configuration not stated),n,45µM,n
CCOc1ccccc1CN1CCN(Cc2ccc3cc(F)ccc3n2)CC1CCO (configuration not stated),n,35µM,u
Cc1ccc(OCC(=O)NCc2ccco2)c([N+](=O)[O-])n1,n,x,n
COc1ccccc1C(=O)Nc1cccc(C(=O)OCc2cc(=O)n3ccsc3n2)c1,x,n,n
CNC(=O)NC(=O)COC(=O)c1cccc(S(=O)(=O)N2CC3(C)CC2CC(C)(C)C3)c1 (configuration not stated),n,n,n
